Measurements from the supplement of paper PMC6555819.

How the values were obtained:
Test in all cases: PBM binding z-score (relative to random genomic background probes); higher = stronger binding; sequences stand for … in GC…GCGATTGACAGCGTAGAATGAAGG
[1] = system: RARb homodimer (NR concentration 270 nM)
Method in brief: (§1)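 Ligand-free nuclear receptor dimers were bound for 1 h to custom Agilent 4×180K protein-binding microarrays. Detection used antibodies against each partner (one per run). Binding z-scores rest on regression-normalized fluorescence, with random background probes as the reference.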

[2] = system: RARg:RXRa (NR concentration 270 nM, RXRa partner concentration 90 nM)
Method in brief: as §1

[3] = system: RARg homodimer (NR concentration 270 nM)
Method in brief: as §1

[4] = system: RXRa DBDmut IVT, anti-RXR (DBD mutation: RXRa K156A/R161A, NR concentration 90 nM)
Method in brief: as §1

[5] = system: RXRa homodimer (NR concentration 180 nM)
Method in brief: as §1

[6] = system: THRa:RXRa (NR concentration 90 nM, RXRa partner concentration 90 nM)
Method in brief: as §1

[7] = system: THRa homodimer (NR concentration 90 nM)
Method in brief: as §1

[8] = system: VDR homodimer (NR concentration 270 nM)
Method in brief: as §1

## ATACCAAGCTGATCGTGAGGTCGTTGATACTAAC
[1]
  PBM binding z-score: 1.07
[2]
  PBM binding z-score: 0.355
[3]
  PBM binding z-score: 0.15
[4]
  PBM binding z-score: 0.629
[5]
  PBM binding z-score: 0.837
[6]
  PBM binding z-score: 2.12
[7]
  PBM binding z-score: 1.76
[8]
  PBM binding z-score: 2.35

## ACTAACAGGCCAAGTTTGGGTCACTCAAACAAAG
[1]
  PBM binding z-score: 2.55
[2]
  PBM binding z-score: 2.88
[3]
  PBM binding z-score: 2.24
[4]
  PBM binding z-score: 0.278
[5]
  PBM binding z-score: 0.882
[6]
  PBM binding z-score: 2.73
[7]
  PBM binding z-score: 1.26
[8]
  PBM binding z-score: 0.351

## ACTATTAGTTGACTTAGGTCAACCGATACGACGC
[1]
  PBM binding z-score: 3.31
[2]
  PBM binding z-score: 2.8
[3]
  PBM binding z-score: 2.9
[4]
  PBM binding z-score: 1.07
[5]
  PBM binding z-score: 2.17
[6]
  PBM binding z-score: 3.47
[7]
  PBM binding z-score: 2.98
[8]
  PBM binding z-score: 1.41

## TAGCCTAGGTCATGCGGGCCAGTATGGTGTCGGC
[1]
  PBM binding z-score: 2.86
[2]
  PBM binding z-score: 4.2
[3]
  PBM binding z-score: 4.58
[4]
  PBM binding z-score: 0.269
[5]
  PBM binding z-score: 3.23
[6]
  PBM binding z-score: 2.96
[7]
  PBM binding z-score: 1.07
[8]
  PBM binding z-score: 0.682

## AGAATGAGGTTACCAAAGATCAGGGGAACGCTTG
[1]
  PBM binding z-score: 1.08
[2]
  PBM binding z-score: 2.1
[3]
  PBM binding z-score: 1.75
[4]
  PBM binding z-score: 1.25
[5]
  PBM binding z-score: 2.79
[6]
  PBM binding z-score: 2.87
[7]
  PBM binding z-score: 0.753
[8]
  PBM binding z-score: 0.0393

## GCATATAGGTAACACAAGGTGAAAGTCCGATTGT
[1]
  PBM binding z-score: 1.15
[2]
  PBM binding z-score: 0.82
[3]
  PBM binding z-score: 0.784
[4]
  PBM binding z-score: 0.286
[5]
  PBM binding z-score: 0.938
[6]
  PBM binding z-score: 4.19
[7]
  PBM binding z-score: 0.843
[8]
  PBM binding z-score: 0.00161

## TCTTGTAGATCAATGGTTAAGAAAGCCGAAGCCT
[1]
  PBM binding z-score: -0.529
[2]
  PBM binding z-score: -0.0652
[3]
  PBM binding z-score: -0.444
[4]
  PBM binding z-score: 0.768
[5]
  PBM binding z-score: 0.123
[6]
  PBM binding z-score: -0.193
[7]
  PBM binding z-score: -0.412
[8]
  PBM binding z-score: -0.25

## CTACCAAGGTAAACAAGGTCGTTGATTACTATTC
[1]
  PBM binding z-score: 1.18
[2]
  PBM binding z-score: 0.545
[3]
  PBM binding z-score: 0.535
[4]
  PBM binding z-score: 1.34
[5]
  PBM binding z-score: 1.06
[6]
  PBM binding z-score: 3.2
[7]
  PBM binding z-score: 1.5
[8]
  PBM binding z-score: 2.04

## CAAACTAGGTCACCGGAAGGTCCAAGTCCGCATG
[1]
  PBM binding z-score: 3.77
[2]
  PBM binding z-score: 5.27
[3]
  PBM binding z-score: 5.86
[4]
  PBM binding z-score: 1.82
[5]
  PBM binding z-score: 3.81
[6]
  PBM binding z-score: 3.59
[7]
  PBM binding z-score: 2.3
[8]
  PBM binding z-score: 1.68

## GCTATTGGTTGAAAGGGCAACCGAATGATTCTCG
[1]
  PBM binding z-score: 1.94
[2]
  PBM binding z-score: 1.33
[3]
  PBM binding z-score: 1.27
[4]
  PBM binding z-score: 0.0979
[5]
  PBM binding z-score: 1.32
[6]
  PBM binding z-score: 0.466
[7]
  PBM binding z-score: -0.293
[8]
  PBM binding z-score: 0.0908

## TCTTGTAGATCAACAGGAGGTTATGAAAGATCGA
[1]
  PBM binding z-score: 0.222
[2]
  PBM binding z-score: 0.765
[3]
  PBM binding z-score: 0.211
[4]
  PBM binding z-score: 0.368
[5]
  PBM binding z-score: 0.889
[6]
  PBM binding z-score: 0.76
[7]
  PBM binding z-score: -0.681
[8]
  PBM binding z-score: -0.167

## TCTTGTAGATCAATAGAGGTCAAGAAAGTGCGCT
[1]
  PBM binding z-score: 4.21
[2]
  PBM binding z-score: 3.92
[3]
  PBM binding z-score: 3.84
[4]
  PBM binding z-score: 0.858
[5]
  PBM binding z-score: 4.46
[6]
  PBM binding z-score: 4.17
[7]
  PBM binding z-score: 0.941
[8]
  PBM binding z-score: 2.12

## CCTACTGGGTCAAAAAGGTCATTGATGCCGATAA
[1]
  PBM binding z-score: 5.05
[2]
  PBM binding z-score: 6.12
[3]
  PBM binding z-score: 5.84
[4]
  PBM binding z-score: 1.56
[5]
  PBM binding z-score: 6.62
[6]
  PBM binding z-score: 3.76
[7]
  PBM binding z-score: 1.1
[8]
  PBM binding z-score: 4.79

## ATACCAAGGTGATCGTGAGGTCCTTGATACTAAC
[1]
  PBM binding z-score: 0.337
[2]
  PBM binding z-score: 0.376
[3]
  PBM binding z-score: 0.386
[4]
  PBM binding z-score: 0.0286
[5]
  PBM binding z-score: 0.487
[6]
  PBM binding z-score: 1.94
[7]
  PBM binding z-score: 0.903
[8]
  PBM binding z-score: 0.291

## ATCTCTAGGTAACCAAGTTGAGTGAATGCCGAAC
[1]
  PBM binding z-score: 0.229
[2]
  PBM binding z-score: -0.0592
[3]
  PBM binding z-score: 0.11
[4]
  PBM binding z-score: 0.0229
[5]
  PBM binding z-score: 0.0959
[6]
  PBM binding z-score: 0.852
[7]
  PBM binding z-score: 0.635
[8]
  PBM binding z-score: 0.254

## TCTAGCTGGCCAGAGGGTCACTCAAGAGGTACGG
[1]
  PBM binding z-score: 2.27
[2]
  PBM binding z-score: 2.07
[3]
  PBM binding z-score: 1.43
[4]
  PBM binding z-score: -0.123
[5]
  PBM binding z-score: 2.18
[6]
  PBM binding z-score: 1.48
[7]
  PBM binding z-score: -0.56
[8]
  PBM binding z-score: 0.32

## TCGAGTAGGTTACCAATGGGGCATTAAGCTTTCT
[1]
  PBM binding z-score: 0.561
[2]
  PBM binding z-score: 0.966
[3]
  PBM binding z-score: 0.213
[4]
  PBM binding z-score: 0.338
[5]
  PBM binding z-score: 0.336
[6]
  PBM binding z-score: -0.0215
[7]
  PBM binding z-score: -0.627
[8]
  PBM binding z-score: -0.636

## TTACCAAGGTGAAGGTGGTTGATCCCTCTGTAGA
[1]
  PBM binding z-score: 0.653
[2]
  PBM binding z-score: 0.26
[3]
  PBM binding z-score: 0.431
[4]
  PBM binding z-score: -0.51
[5]
  PBM binding z-score: 0.689
[6]
  PBM binding z-score: 1.78
[7]
  PBM binding z-score: 0.829
[8]
  PBM binding z-score: -0.454

## TCAAGTAGGTTAGGGGCATTCAGAATGGCGTCGA
[1]
  PBM binding z-score: 1.23
[2]
  PBM binding z-score: 0.789
[3]
  PBM binding z-score: 0.56
[4]
  PBM binding z-score: 1.29
[5]
  PBM binding z-score: 1.08
[6]
  PBM binding z-score: 1.45
[7]
  PBM binding z-score: 0.575
[8]
  PBM binding z-score: 1.48

## TCTGCTAGGTCAACGATAGTCAGCTAATCTGCTA
[1]
  PBM binding z-score: 2.84
[2]
  PBM binding z-score: 3.9
[3]
  PBM binding z-score: 4.6
[4]
  PBM binding z-score: 0.919
[5]
  PBM binding z-score: 2.63
[6]
  PBM binding z-score: 2.67
[7]
  PBM binding z-score: 0.277
[8]
  PBM binding z-score: -0.234

## AATACAGGGTCACTAGGCCAGAGTCGGTACGAAT
[1]
  PBM binding z-score: 3.25
[2]
  PBM binding z-score: 5.29
[3]
  PBM binding z-score: 4.87
[4]
  PBM binding z-score: 2.71
[5]
  PBM binding z-score: 5.3
[6]
  PBM binding z-score: 3.43
[7]
  PBM binding z-score: 1.24
[8]
  PBM binding z-score: 2.7

## ATCTTTAGGTAAAGATAGTTCAGTGAATGCAAAT
[1]
  PBM binding z-score: 0.997
[2]
  PBM binding z-score: 0.713
[3]
  PBM binding z-score: 0.798
[4]
  PBM binding z-score: 0.388
[5]
  PBM binding z-score: 0.298
[6]
  PBM binding z-score: 1.23
[7]
  PBM binding z-score: 0.203
[8]
  PBM binding z-score: 0.742

## ATATGTAGGTTTCATCCGGGTCATTCAGGCTATG
[1]
  PBM binding z-score: 2.53
[2]
  PBM binding z-score: 1.62
[3]
  PBM binding z-score: 0.901
[4]
  PBM binding z-score: 1.35
[5]
  PBM binding z-score: 2.07
[6]
  PBM binding z-score: 3.22
[7]
  PBM binding z-score: 2.18
[8]
  PBM binding z-score: 3.21

## CGTCCAAGGTCAGAGAGTTCAGTGAATGCCGAGT
[1]
  PBM binding z-score: 4.39
[2]
  PBM binding z-score: 5.25
[3]
  PBM binding z-score: 6.4
[4]
  PBM binding z-score: 3.78
[5]
  PBM binding z-score: 4.59
[6]
  PBM binding z-score: 3.62
[7]
  PBM binding z-score: 2
[8]
  PBM binding z-score: 7.94

## CCTGCTAGGTCAATGGTAAGCTAAAGCAGCTCGC
[1]
  PBM binding z-score: 2.43
[2]
  PBM binding z-score: 3.52
[3]
  PBM binding z-score: 3.82
[4]
  PBM binding z-score: 1.66
[5]
  PBM binding z-score: 1.96
[6]
  PBM binding z-score: 2.03
[7]
  PBM binding z-score: 0.52
[8]
  PBM binding z-score: -0.274

## CGAACTAGGGCATGAGTTGATAGCAAATGCCGAT
[1]
  PBM binding z-score: 0.222
[2]
  PBM binding z-score: 0.852
[3]
  PBM binding z-score: 0.834
[4]
  PBM binding z-score: 0.394
[5]
  PBM binding z-score: 0.388
[6]
  PBM binding z-score: 0.0506
[7]
  PBM binding z-score: -0.493
[8]
  PBM binding z-score: 0.329

## CCTTACGGGTCACTGACATGTTATAGCATTTGGA
[1]
  PBM binding z-score: 3.05
[2]
  PBM binding z-score: 4.89
[3]
  PBM binding z-score: 4.58
[4]
  PBM binding z-score: 2.2
[5]
  PBM binding z-score: 5.13
[6]
  PBM binding z-score: 2.61
[7]
  PBM binding z-score: 0.312
[8]
  PBM binding z-score: 1

## TCATATAGGGAAACAGGTGAAAGTCCGTAAGTTA
[1]
  PBM binding z-score: 0.562
[2]
  PBM binding z-score: 0.344
[3]
  PBM binding z-score: 0.215
[4]
  PBM binding z-score: 1.66
[5]
  PBM binding z-score: 0.796
[6]
  PBM binding z-score: 0.537
[7]
  PBM binding z-score: 0.314
[8]
  PBM binding z-score: -0.0866
